# BAZ2B block = inhibitors of human BAZ2B bromodomain; AID 504333; Potency, µM (series often up to 114 µM), without a hit: top-dose activity change, negative = inhibition, most hits filed as inhibitors; AlphaScreen BAZ2B-H3K14Ac peptide displacement; Q9UIF8; actives 4.4% (n = 360,000); also: % is scaled to controls: 0 for no effect and ±100 for the full control effect; nearly all actives have a fitted effect of over 60% in size
#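 Multi-concentration screen (max 110 uM) measuring displacement of acetylated histone H3 peptide from BAZ2B by AlphaScreen, using 50 nM protein, 50 nM peptide and 10 ug/mL streptavidin donor plus Ni-chelate acceptor beads.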
# G9a inh = blocks human histone lysine methyltransferase G9a; Q96KQ7; G9a H3K9 monomethylation, AlphaScreen, 2 h; Potency, µM (titrated, usually from 102 µM), without a hit: top-dose activity, negative = inhibition, most hits filed as inhibitors; actives 8.8% (n = 350,000); also: % is scaled to controls: 0 for no effect and ±100 for the full control effect; nearly all actives have a fitted effect of over 75% in size
# Target sequence (Q96KQ7 913-1193 limits assumed): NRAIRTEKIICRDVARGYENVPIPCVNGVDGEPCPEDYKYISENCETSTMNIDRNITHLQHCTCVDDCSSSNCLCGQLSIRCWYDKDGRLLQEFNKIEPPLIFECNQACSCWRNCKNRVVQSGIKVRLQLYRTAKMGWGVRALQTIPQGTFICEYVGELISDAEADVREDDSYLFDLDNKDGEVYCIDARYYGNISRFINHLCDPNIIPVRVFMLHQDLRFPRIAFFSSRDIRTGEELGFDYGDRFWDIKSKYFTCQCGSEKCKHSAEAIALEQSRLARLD
#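 AlphaScreen detection with an anti-monomethyl H3K9 antibody quantified product after a 2 h room-temperature reaction containing 500 nM biotinylated H3K9 peptide, 20 µM SAM and 20 nM enzyme, which had been preincubated 15 min with compound.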
# L3MBTL1 inh = blocks human L3MBTL1 | actives 0.66% (n = 230,000) | Potency, µM (series often up to 57.1 µM), without a hit: top-dose activity, negative = inhibition, hits mostly inhibitors | AID 485360 | AlphaScreen L3MBTL1–H3K9me1 peptide binding; also: % is scaled to controls: 0 for no effect and ±100 for the full control effect; nearly all actives have a fitted effect of over 60% in size
#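 L3MBTL1 50 nM + b-AHA-H3(1-15)K9me1 75 nM, 30 min RT; compound added, 30 min RT; streptavidin donor/Ni-chelate acceptor beads 10 ug/mL each final, 30 min RT dark; AlphaScreen read.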
# Sfp inh = inhibitors of Bacillus subtilis Sfp phosphopantetheinyl transferase; Q9F4F7; Biochemical Sfp PPTase activity, qHTS; Potency, µM, inactives show largest response in the series, negative = inhibition, hits mostly inhibitors; actives 3.5% (n = 310,000);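 also: the enzyme is Sfp with the accession as filed and its product quenches rhodamine fluorescence; 0% = enzyme reaction without inhibitor and -100% = no enzyme wells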
#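 Sfp 15 nM + cpd, 15 min RT; start w/ rhodamine-CoA 5 uM, BHQ-2-YbbR 12.5 uM (final); 50 mM Hepes pH 7.6, 10 mM MgCl2, 0.01% NP-40, 0.01% BSA; read 525/598 nm at 0 and 30 min.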
# HP1b binding inh = HP1-beta chromodomain-methylated histone interaction inhibition | P83916 | AlphaScreen HP1-beta / biotin-H3K9me3 peptide binding | Potency, µM (top dose mostly 114 µM), without a hit: top-dose activity change, negative = inhibition, actives largely listed as inhibitors | actives 0.56% (n = 390,000); also: nearly all actives have a fitted effect of over 70% in size
# Target sequence (P83916 whole entry, looked up): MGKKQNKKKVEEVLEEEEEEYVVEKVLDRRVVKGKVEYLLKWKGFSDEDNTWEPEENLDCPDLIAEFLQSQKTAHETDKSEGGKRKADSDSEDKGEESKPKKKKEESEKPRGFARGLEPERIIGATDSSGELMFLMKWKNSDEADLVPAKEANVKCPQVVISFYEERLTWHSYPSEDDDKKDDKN
#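 AlphaScreen: HP1-beta (50 nM) preformed 30 min with biotin-H3(1-18)K9me3 peptide (50 nM) in PBS pH 7.4, 0.01% Tween-20. Compound added for 30 min at RT, then streptavidin donor/nickel chelate acceptor beads (10 ug/mL) for 30 min.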
# JMJD2A Tudor = JMJD2A Tudor domain (human) inhibition; actives 4.4% (n = 390,000); Potency, µM (top dose mostly 114 µM), without a hit: at the top dose activity change, negative = inhibition, hits mostly inhibitors; O75164; AlphaScreen JMJD2A-Tudor / H3K4me3 peptide binding; also: % is scaled to controls: 0 for no effect and ±100 for the full control effect; nearly all actives have a fitted effect of over 50% in size
# * marks the source's active call; other numbers are inactive results; ? = inconclusive; . = no result given; [ ] = dose if it differs, or a comment. Only some compounds are listed: those with a hit (about 12% of all), similar ones and a draw of the others. Calls follow the shape of the dose curve; as a rule, active = well fitted curve in the direction sought with a large enough effect; inconclusive = small, poorly fitted or top-dose-only effect, or another doubt; inactive = no such curve, though single readings can be large; an effect the other way counts as inactive or inconclusive. Potency is read from the fitted curve at half-maximal effect.
SMILES,BAZ2B block,G9a inh,L3MBTL1 inh,Sfp inh,HP1b binding inh,JMJD2A Tudor
Cc1ccc(C2=NOC3(CC(=O)N(c4ccc(C)cc4)C3=O)C2)cc1 (stereo unspecified),-3%,.,2%,6%,29%,3%
COc1ccc(-c2ncc(CN3CCC(CO)(Cc4cccc(OC)c4)CC3)cn2)cc1,-23%,?,-16%,14%,15%,-23%[11.4 µM]
O=C(Nc1ccc(S(=O)(=O)N2CCCc3ccccc32)cc1)C1CCCO1 (stereo unspecified),4%,45µM*,-9%,2%,7%,-25%
Cc1nn(Cc2ccc(Cl)cc2)c(C)c1NC(=O)c1cc(-c2ccc3c(c2)OCO3)on1,-8%,-27%,1%,0%,22%,-4%
N#CC1=C(N)N(c2ccc(Br)cc2)C2=C(C(=O)CCC2)C1c1cccnc1 (stereo unspecified),-38%,11µM*,19%[11.4 µM],5.6µM*,43%,-21%
COC(=O)c1ccc(NC(=O)NCCn2nnc3cc(S(=O)(=O)N(C)C)ccc32)cc1,-2%,6%[59 µM],.,.,6%,-12%
C/C=C(/CCC1NCCc2c1[nH]c1ccccc21)[Si](C)(C)C (stereo unspecified),.,.,.,.,-7%,?
O=c1c(-c2cc(F)cc(F)c2)nc2cnc(N3CCOCC3)nc2n1Cc1cccs1,.,8%[0.501 µM],.,19%,.,.
CCC(C)NC(=O)C1CCN(CCCc2ccccc2)CC1 (stereo unspecified),50µM*,14µM*,6%,11%,-28%,10µM*
Cc1nn2c3c(cnc2c1-c1ccccc1)C(=O)CC(c1ccco1)C3 (stereo unspecified),-4%,?,2%,89µM*,34%,-12%
CCOC(=O)c1ccc(NCc2ccc(N(C)C)cc2)cc1,11µM*,10µM*,?,-22%,-11%,?
CCSc1nnc2c(n1)OC(c1ccc(C)cc1)N(C(C)=O)c1ccccc1-2 (stereo unspecified),-20%,?,.,.,-5%,-35%
COc1ccccc1OCC(=O)NNC(=S)NC(=O)c1ccco1,55%,?,.,-17%,4%,79µM*
COc1ccccc1OC(=O)CCc1nc2ccccc2s1,?,50µM*,0%,14µM*,51%,0%
CCCN(CCC)CCCNC(=O)C1CCN(S(=O)(=O)c2cccc3nsnc23)CC1,-5%,-11%,.,7%,42%,-13%
Cc1ccc(C(=O)CSC2=NC(N)=C(C#N)C3(CCCCC3)C2C(N)=O)cc1 (stereo unspecified),-35%,40µM*,-6%,45µM*,?,?
COc1ccc(C)c2sc(N(CCCN(C)C)C(=O)CS(=O)(=O)c3ccc(F)cc3)nc12,-3%,3%[59 µM],-13%,.,14%,-16%
O=C(CCN1C(=O)/C(=C/c2ccccc2Cl)SC1=S)Nc1cccnc1,?,-3%,.,-5%,49%,13%
Cc1cc(S(=O)(=O)N(C)CCc2ccccc2)ccc1-n1cnnn1,0%,4%,-9%,3%,26%,6%
COc1ccc(-n2c(C)cc(C(=O)CSc3ccc(NC(C)=O)cc3)c2C)cc1,45µM*,?,?,-20%,?,?
Cc1c(/C=C/C(=O)c2cccs2)cnn1C,6%,8%[59 µM],-2%,13%,?,28µM*
C=CCC(C)(O)c1cccc(Br)c1 (stereo unspecified),.,.,.,15%,.,.
NC(=O)CSCc1nc2ccccc2s1,0%,?,.,56µM*,34%,-31%
O=C(Nc1ccc([N+](=O)[O-])cc1)Nc1ccc(OC(F)F)c(Cl)c1,-9%,-2%,-4%,-4%,5%,-21%
Cc1cccc(-n2c(O)c(C=Nc3cc(O)ccc3C)c3ccccc3c2=O)n1,-24%,7%,-7%,18%,-30%,?
SMILES,BAZ2B block,G9a inh,L3MBTL1 inh,Sfp inh,HP1b binding inh,JMJD2A Tudor
COc1cc(NC(=O)CC2C(=O)N(c3cccc(C)c3)C(=O)N2Cc2ccco2)cc(OC)c1 (stereo unspecified),?,?,.,.,22%,-32%
O=C(CCN1CCN(c2ccccc2)CC1)Nc1ccc(Cl)cc1,30%,36%[59 µM],?,12%,27%,-12%
COc1ccc([N+](=O)[O-])cc1/C=N/NC(=O)/C(=C\c1cccs1)NC(=O)c1ccccc1,-21%,89µM*,0%,4%,6%,-23%
O=C(NC1CC1)c1cc(OCC(F)(F)F)ccc1OCC(F)(F)F,-5%,-36%,3%,22%,33%,-10%
CC(Sc1nn(-c2ccc(F)cc2)c(=S)s1)C(=O)c1c(N)n(C)c(=O)n(C)c1=O (stereo unspecified),-13%,50µM*,-2%,.,0%,-19%
O=C(Nc1cccc(-n2cnnn2)c1)c1ccoc1COc1ccc(Cl)cc1,-5%,?,.,-3%,27%,-13%
CC(C)C[C@H](NC(=O)CNC(=O)[C@@H]1CCCN1C(=O)[C@H](CCCNC(=N)N)NC(=O)[C@H](CC(=O)O)NC(=O)[C@@H](NC(=O)[C@H](CC(N)=O)NC(=O)[C@@H](NC(=O)[C@H](CC(=O)O)NC(=O)CNC(=O)[C@@H](NC(=O)[C@@H](NC(=O)[C@H](C)NC(=O)[C@@H](N)CCC(N)=O)[C@@H](C)O)C(C)C)C(C)C)[C@@H](C)O)C(=O)N[C@@H](CC(C)C)C(=O)N[C@@H](CC(=O)O)C(=O)N[C@@H](CC(C)C)C(=O)N[C@@H](CCCCN)C(=O)O,.,.,.,2%,.,.
COc1ccc(-c2cc(C(F)(F)F)nc(SCC(=O)Nc3sc4c(c3C#N)CCC4)n2)cc1,9%,11µM*,?,-3%,-25%,-29%
C[C@H]1COC(=O)[C@H]2CCCN2C(=O)[C@@H](C)COC(=O)[C@H]2CCCN2C1=O,.,.,.,-10%,.,.
O=S(=O)(Cc1ccccc1)N1CCNCC1,1%,-7%,.,15%,-6%,-5%
CCC(=O)OCCNc1cc(Sc2nc3ccccc3s2)c2nonc2c1[N+](=O)[O-],-33%,2µM*,.,4µM*,?,-34%
COc1ccc(/C=C2/SC(=S)N(n3c(C)ccc3C)C2=O)cc1,10µM*,16µM*,.,-4%,?,35µM*
CC(C)c1nnc(NC(=O)Cc2ccccc2[N+](=O)[O-])s1,7%,10%[59 µM],-1%,19%,9%,-16%
CC1CCCC(NC(=O)COC(=O)CCSc2ccccc2)C1C (stereo unspecified),11%,5%,14%,15%,57%,-1%
CCOc1ccccc1CNC(=O)c1ccc(NC(=O)N2CCSc3ncccc32)cc1,-17%,-5%[59 µM],.,.,38%,3%
CN(Cc1ccccc1N1CCCC1)C(=O)c1cc2ccccc2o1,.,.,-19%,.,?,40µM*
COC(=O)N/N=C/c1cc(C)n(-c2ccc(F)cc2)c1C,?,?,.,6%,8%,-36%
CC[C@H](C)[C@H](NC(=O)[C@H](CCC(=O)O)NC(=O)[C@H](CC(N)=O)NC(=O)[C@@H](N)[C@@H](C)O)C(=O)N[C@H](C(=O)N[C@@H](CCC(=O)O)C(=O)N[C@@H](CCC(=O)O)C(=O)N[C@@H](CCC(N)=O)C(=O)N[C@@H](Cc1ccc(O)cc1)C(=O)N[C@H](C(=O)N1CCC[C@H]1C(=O)N[C@@H](CCC(N)=O)C(=O)N[C@@H](CO)C(=O)N[C@@H](CC(C)C)C(=O)N[C@@H](C)C(=O)N[C@H](C(=O)N[C@@H](CC(C)C)C(=O)N[C@@H](CCC(=O)O)C(=O)N[C@@H](CO)C(=O)N[C@H](C(=O)N[C@@H](Cc1ccccc1)C(=O)N[C@@H](CCC(N)=O)C(=O)N[C@@H](CCC(=O)O)C(=O)N[C@@H](CC(C)C)C(=O)NCC(=O)N[C@@H](CCCCN)C(=O)N[C@@H](CC(C)C)C(=O)N[C@H](C(=O)NCC(=O)N1CCC[C@H]1C(=O)N[C@@H](CC(N)=O)C(=O)N[C@@H](CO)C(=O)N[C@@H](CCC(N)=O)C(=O)O)[C@@H](C)O)C(C)C)[C@@H](C)O)[C@@H](C)O)C(C)C,.,.,.,-5%,.,.
CCOC(=O)C(C#N)=C(c1ccccc1)c1ccccc1,.,3%[12.7 µM],.,7%,.,.
COc1ccc2cc(C)c3nnc(SCC(=O)Nc4nc(-c5ccccc5)cs4)n3c2c1,-36%,-3%[12.7 µM],-2%,79µM*,33%,-34%
CCOC(=O)C1=C(C)N=c2s/c(=C/c3ccc(OCC(=O)O)cc3)c(=O)n2C1c1ccc(SC)cc1 (stereo unspecified),35µM*,.,?,-10%,.,.
CN(C)S(=O)(=O)c1cccc(NC(=S)NCc2ccco2)c1,.,45µM*,13%,?,18%,-34%

# Source: PubChem (National Center for Advancing Translational Sciences (NCATS))
